ssDAF-12 act: S. stercoralis DAF-12 nuclear receptor activators, primary screen, cell-based, luminescence, HEK293, GRIP1 co-expression, lit1-tk-luc | Nuclear hormone receptor DAF-12 (Strongyloides stercoralis) | HEK293 ssDAF-12/GRIP1 lit1-tk-luc reporter; % of 3 µM dafachronic acid response | activation, % at 6.8 µM | 370,000 tested, 1% active;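 active = activation above the mean over all tested compounds plus 3 SD, cut at about 0.9% in these data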;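 note: 0% = DMSO-only wells and 100% = 3 µM delta7-dafachronic acid wells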
hgDAF-12 ag: H. glycines DAF-12 receptor agonists, primary screen, cell-based, luminescence, HEK293, GAL4 fusion, UAS-luciferase; Nuclear hormone receptor DAF-12 (Heterodera glycines), GAL4 fusion; HEK293 GAL4-hgDAF12 UAS-luciferase reporter, agonist luminescence; normalized to butyrate control; activation, % at 6.8 µM; 370,000 tested, 1.8% active; AID 687014, 2013;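 active = activation above a cutoff set at the mean of all screened compounds plus 3 SD, cut at about 10% in these data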;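 note: 0% = DMSO wells and 100% = sodium butyrate wells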
DAX1 inh-1: DAX1 (NR0B1) inhibitors on StAR promoter, primary screen, cell-based, luminescence, SF-1 (NR5A1), full-length DAX-1; HEK293T StAR-luciferase reporter, SF-1/DAX-1 repression relief; inhibition, % at 6.8 µM; 370,000 tested, 1.1% active; AID 652010, 2013;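 active = inhibition above the mean over all tested compounds plus 3 SD, cut at about 3.6% in these data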;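 note: 0% = DAX-1 cells with DMSO and 100% = cells lacking DAX-1 with DMSO; higher inhibition means more luminescence from relief of DAX-1 repression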
hcDAF12 agonist: H. contortus DAF-12 nuclear receptor activators, primary screen, cell-based, luminescence, HEK293, lit1-tk-luc reporter; HEK293 hcDAF-12 lit1-tk-luc reporter; 0% DMSO, 100% Δ7-dafachronic acid; 370,000 tested, 1.4% active; activation, % at 6.8 µM;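 active = activation above the mean of all tested compounds plus 3 SD, cut at about 5.5% in these data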;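 note: 100% = response to 3 µM Δ7-dafachronic acid high control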
DAX1 inh-2: DAX1 (NR0B1) inhibitors, primary screen, cell-based, HEK293, Gal4-DAX1, luciferase luminescence; Nuclear receptor subfamily 0 group B member 1 (Homo sapiens), P51843; AID 504766, 2011; HEK293 Gal4-DAX1 luciferase reporter; 340,000 tested, 0.99% active; inhibition, % at 6.75 µM;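 active = inhibition above the mean over all tested compounds plus 3 SD, cut at about 4.2% in these data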;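 note: 0% = DAX1-transfected cells with DMSO and 100% = empty-vector control cells with DMSO; inhibition shows as a rise in luminescence from relieved DAX1 repression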
Target sequence (P51843 207-470 limits assumed): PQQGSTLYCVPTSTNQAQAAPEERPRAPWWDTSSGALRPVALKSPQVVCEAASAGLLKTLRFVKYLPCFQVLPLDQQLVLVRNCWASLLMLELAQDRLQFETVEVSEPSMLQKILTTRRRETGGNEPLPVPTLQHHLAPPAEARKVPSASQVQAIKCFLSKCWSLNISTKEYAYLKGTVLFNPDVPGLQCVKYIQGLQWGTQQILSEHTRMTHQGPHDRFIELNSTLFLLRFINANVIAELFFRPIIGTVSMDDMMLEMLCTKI
SMARCA2 act: SMARCA2 (BRM) function activators, primary screen, cell-based, luminescence, high throughput. MG213 cells, MMTV-luciferase reporter, dexamethasone, overnight. activation, % at 9.1 µM. 370,000 tested, 1% active. AID 652017, 2013; in the data active = activation above about 7.8%;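 note: 0% = vehicle wells and 100% = reference activator wells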
LXR ag: LXR agonists, Gal4 luciferase reporter, confirmation, counter-screen for hcDAF-12 agonist project, cell-based, luminescence, HEK293, H. contortus campaign. 3,400 tested, under 10 active. shares compounds with hcDAF12 agonist. activation, % at 6.8 µM. AID 743027, 2013. HEK293 Gal4-LXR tk-luc reporter, 24 h; normalized: DMSO 0%, positive control 100%;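 active = mean percent activation of the reporter above a cutoff set as the average over tested compounds plus their standard deviation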
hcDAF12 ag: H. contortus DAF-12 receptor agonists, confirmation, cell-based, luminescence, HEK293, lit1-tk-luc, triplicate; shares compounds with hcDAF12 agonist; HEK293 hcDAF-12 lit1-tk-luc reporter; % of Δ7-dafachronic acid response; activation, % at 6.8 µM; 3,400 tested, 61% active;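 active = mean activation across triplicate tests above the threshold derived from the earlier primary screen, cut at about 5.5% in these data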;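 note: 0% = DMSO only wells and 100% = 3 µM Δ7-dafachronic acid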
* hit, by the source's call; . = not tested or not shown. In the library only some 4.8% were active in any assay of this set; here they are far more common.

SMILES	ssDAF-12 act	hgDAF-12 ag	DAX1 inh-1	hcDAF12 agonist	DAX1 inh-2	SMARCA2 act	LXR ag	hcDAF12 ag
CNc1cnn(-c2ccc(C)cc2)c(=O)c1Cl	1	10	3	8.1*	3	5	1	9.1*
CCN(c1ccccc1)S(=O)(=O)c1ccc(NN)nc1	-1	2	1	-1	1	-3	.	.
N#CCCN(C(=O)COC(=O)c1ccc2ccccc2n1)c1ccccc1	-1	4	1	1	0	0	.	.
Cc1cc(=O)oc2ccc(OC(=O)CN3C(=O)c4cccc([N+](=O)[O-])c4C3=O)cc12	-1	1	0	8.8*	0	-2	0	2
CC1CCCN(C(=S)Nc2ccc(F)cc2)C1 (stereo not given)	-1	-2	0	-1	0	-1	.	.
Cc1ccc(/C=C/c2nnc(-c3ccccc3)o2)cc1	1.7*	9	2	7.3*	1	5	0	3
COc1ccc(-c2c(C#N)c(N)nc3c2c(=O)n(C)c(=O)n3C)cc1Cl	-1	-1	0	0	2	0	.	.
CCOC(=O)Cc1nn(Cc2ccccc2)c(=O)c2ccccc12	-2	-2	0	-2	-1	5	.	.
Cc1ccc(N2C(N)=NC(N)=NC23CCCC3)c(C)c1	-1	0	0	-2	0	3	.	.
O=C(O)Cn1cc(/C=N/Nc2ccc([N+](=O)[O-])cn2)c2ccccc21	1.4*	7	0	7.9*	5.4*	7	0	4
C/C(=N\Nc1ccc([N+](=O)[O-])cc1)c1ccc(N)cc1	0	5	1	2	2	4	.	.
COc1ccccc1C(=O)NNC(=O)C1CCN(C(=O)OC(C)(C)C)CC1	0	1	0	7.1*	0	-2	0	5
O=C(Nc1ccccc1N1CCCCC1)c1ccc(-c2cccc(Cl)c2)o1	-1	2	0	7.4*	-2	2	0	5
Cc1cccc(SCC(=O)Nc2ccc3c(c2)OCCO3)c1	0	5	1	7.1*	1	1	1	5.8*
COc1ccc(NC(=O)N2CCCCC2)cc1	-1	2	0	-1	0	-2	.	.
CCCCN1C(=O)C(CC(=O)NC2CC2)CC(C(=O)N(C(C)C)C(C)C)=C1C (stereo not given)	-1	0	0	1	1	1	.	.
O=C(COc1ccccc1Cl)Nc1ccc(Cl)cn1	1.4*	15*	3	9.0*	2	4	1	11*
COC(=O)C1=C(NC(=O)c2ccc(Br)cc2)CCS1	1	5	0	3	0	-2	.	.
COc1ccc(NC(=O)Nc2ccc(Br)cn2)cc1OC	-1	1	0	1	0	-3	.	.
CCN1CCN(C(=O)C2CCN(c3nnc(-n4c(C)ccc4C)s3)CC2)CC1	0	4	0	11*	2	-2	0	1
COc1cc(NC(=O)c2cc(C)on2)c(OC)cc1Cl	-1	7	.	3	.	.	.	.
COC(=O)c1ccccc1NC(=O)COc1ccc2c(c1)OCO2	-1	0	1	1	0	-1	.	.
Cc1ccc(C)c(NC(=S)NCCc2ccc(F)cc2)c1	-1	1	0	-1	0	2	.	.
O=C(Nc1ccc2c(c1)CCC2)c1cccc(OC(F)F)c1	1.3*	11*	3	7.4*	.	6	1	4
Cc1ccc(C2=Nc3ccccc3NC(C)(c3ccc(C)o3)C2)o1 (stereo not given)	1.4*	12*	1	15*	1	5	0	5.7*
SMILES	ssDAF-12 act	hgDAF-12 ag	DAX1 inh-1	hcDAF12 agonist	DAX1 inh-2	SMARCA2 act	LXR ag	hcDAF12 ag
COc1ccc(Cl)cc1NC(=O)COC(=O)c1ccc(Cl)nc1	1	5	0	6.7*	0	-1	0	2
Cc1ccc(C(=O)Cn2c(=N)n(N)c3ccccc32)cc1	1.6*	9	2	7.5*	4.6*	6	0	4
CC1=NN(C(N)=S)C(=O)C1N=Nc1ccc(Br)cc1 (stereo not given)	0	5	2	9.8*	3	4	1	12*
Cc1cc(Cl)nc(-n2nc(C)cc2C)n1	-2	-1	0	1	.	2	.	.
Cc1ccc(-c2nc3cc(C)ccc3o2)cc1	1.7*	12*	3	11*	3	5	2	21*
c1ccc2sc(NCC3CCCO3)nc2c1 (stereo not given)	0	10	4.2*	8.2*	4	2	1	4
Cc1c(N)cc(N)cc1C(=O)O	-1	0	0	-1	-1	-3	.	.
CCn1c(CC(=O)Nc2ccc(F)cc2)nnc1SCC(=O)NC1=NCCS1	-1	-2	0	1	0	-4	.	.
COc1ccccc1C(=O)Nc1nnc(-c2ccccc2)s1	1.2*	9	0	6.8*	1	4	0	8.5*
Cc1ccc2cc(C=O)c(N3CCOCC3)nc2c1C	-2	1	0	-1	0	1	.	.
O=C1CCCN1CCCNc1ncnc2c1cnn2-c1ccc(Cl)cc1	0	1	0	-1	0	4	.	.
O=C(Nc1ccc(F)cc1F)c1csc(-c2ccncc2)n1	-1	2	0	1	0	0	.	.
